System: TDF
Experiment: H1.0 immunofluorescence intensity relative to DMSO (% of DMSO); higher = stronger H1.0 induction, active = 120 or more
Conditions: concentration: 10 µM; 24 h
Outline: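 H1.0 nuclear intensity or cell number is stated as percent of the plate control, based on the median of replicates, and HCC1569 values were smoothed for positional effects. These came from HCC1569 and TDF cells treated with compounds at 10 µM for 24 h at 37 °C in triplicate, then fixed in 3.7% formaldehyde and stained with a rabbit anti-H1.0 antibody, an AlexaFluor 647 secondary and DAPI.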
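Also: TDF is a line of transformed human dermal fibroblasts of mesenchymal origin.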

H1.0 immunofluorescence intensity, inactive:
NC(=S)NCCCC(N)C(=O)O (centres undefined) [Thiocitrulline] 91.5, COc1ccc(CCNCC(O)c2ccc(O)cc2)cc1OC (stereo not drawn) [R(-)-Denopamine] 93.5, COc1ccc2c(c1)CC[C@@H]1[C@@H]2CC[C@]2(C)[C@@H](NCCCCCCN3C(=O)C=CC3=O)CC[C@@H]12.O 99.9, N#CC(=Cc1ccc(O)c(O)c1)C(=O)NCc1ccccc1 91.1, CN(C)CCOc1cc(-c2cn[nH]c2)ccc1NC(=O)C1COc2ccccc2O1 (centres undefined) 87.3, CC(C)(C)C1(O)CCN2CC3c4ccccc4CCc4cccc(c43)C2C1.Cl (racemic) 88.7, CCC(C)C(=O)OC1CC(C)C=C2C=CC(C)C(CCC3CC(O)CC(=O)O3)C21 (centres undefined) [Lovastatin] 119, Cl.NC(N)=NC(=O)Cc1c(Cl)cccc1Cl [Guanfacine hydrochloride] 86.8, CCN(CC)CCNC(=O)c1cc(Cl)c(N)cc1OC.Cl [Metoclopramide hydrochloride] 94.3
